Screening data as filed in PubChem.
Rows were chosen to be rich in hits. Some 1.5% of all compounds tested hit in one or more screens of this group.
cardiac RTF act = cardiac RTF calcium sensitization; P19429+P45379; IANBD-labeled TnC RTF fluorescence at EC20 calcium; 0% EC20 calcium, 100% full calcium; activation, % at 7.2 µM; 340,000 compounds, 0.24% hits;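 active = activation above the mean over all tested compounds plus 3 SD, cut at about 30% in these data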;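 note: rise in fluorescence read as greater calcium sensitivity of cardiac thin filaments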
TPT1 inh = blocks Candida albicans tRNA 2'-phosphotransferase. recombinant caTPT1, FP RNA substrate dephosphorylation. inhibition, % at 5 µM. 300,000 compounds, 0.81% hits. AID 1962;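 active = inhibition above the mean of all tested compounds plus 3 SD, set per screening campaign, cut at about 24% in these data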;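 note: plate controls were DMSO alone for no effect and ferristatin control at 100 nM for full effect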
IDE cell activ = boosts human insulin-degrading enzyme activity in HEK cells. 340,000 compounds, 0.073% hits. FAbeta-B cleavage, fluorescence polarization; 0% vehicle, 100% cell-free pure enzyme wells. P14735. activation, % at 5.96 µM;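 active = activation above the mean of all tested compounds plus 3 SD, set per screening campaign, cut at about 17% in these data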
Target sequence (P14735 whole entry, looked up): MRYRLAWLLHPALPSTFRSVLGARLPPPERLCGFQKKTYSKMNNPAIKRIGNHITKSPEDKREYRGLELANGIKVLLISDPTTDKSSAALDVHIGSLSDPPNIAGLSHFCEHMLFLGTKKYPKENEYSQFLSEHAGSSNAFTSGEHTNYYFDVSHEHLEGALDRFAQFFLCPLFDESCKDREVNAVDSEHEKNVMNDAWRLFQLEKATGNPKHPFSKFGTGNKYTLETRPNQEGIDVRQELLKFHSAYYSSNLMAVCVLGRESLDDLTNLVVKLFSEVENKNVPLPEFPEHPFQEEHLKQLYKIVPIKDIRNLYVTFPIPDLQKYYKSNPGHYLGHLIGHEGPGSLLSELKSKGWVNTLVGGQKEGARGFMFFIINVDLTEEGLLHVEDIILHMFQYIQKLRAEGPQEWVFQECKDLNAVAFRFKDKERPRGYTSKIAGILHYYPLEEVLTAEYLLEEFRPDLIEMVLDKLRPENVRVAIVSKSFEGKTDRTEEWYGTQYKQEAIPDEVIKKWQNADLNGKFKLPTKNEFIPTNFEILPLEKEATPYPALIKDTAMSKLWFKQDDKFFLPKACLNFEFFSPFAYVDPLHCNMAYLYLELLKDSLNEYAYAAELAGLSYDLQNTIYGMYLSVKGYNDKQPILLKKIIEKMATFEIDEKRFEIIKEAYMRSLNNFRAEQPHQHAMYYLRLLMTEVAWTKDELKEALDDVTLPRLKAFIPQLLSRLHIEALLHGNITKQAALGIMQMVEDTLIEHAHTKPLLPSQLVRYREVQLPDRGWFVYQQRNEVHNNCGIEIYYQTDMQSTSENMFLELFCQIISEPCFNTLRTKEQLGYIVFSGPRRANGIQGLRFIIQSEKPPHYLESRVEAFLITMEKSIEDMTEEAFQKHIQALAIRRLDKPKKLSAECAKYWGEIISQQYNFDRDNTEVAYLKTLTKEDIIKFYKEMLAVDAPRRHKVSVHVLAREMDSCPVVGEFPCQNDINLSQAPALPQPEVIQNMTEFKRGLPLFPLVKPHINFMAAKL
CRFR2-BP ag = agonists of human CRF-binding protein/CRF-R2 receptor complex | 350,000 compounds, 0.46% hits | activation, % at 13.2 µM | HEK293 CRF-R2/CRF-BP, calcium dye fluorescence (FLIPR); percent of saturating CRF peptide response;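 active = activation of at least 50%, plus an integration ratio under a set limit after plate pattern correction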;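 note: plate controls were neutral control wells without compound for no effect and CRF at EC100 for full effect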
Cardiac RTF inh = cardiac RTF calcium desensitization. 340,000 compounds, 0.12% hits. AID 493244. inhibition, % at 7.15 µM. IANBD-labeled cardiac RTF, Ca2+ fluorescence;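 active = inhibition above the mean inhibition of all tested compounds plus 3 SD, cut at about 17% in these data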;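 note: assay run at fixed EC70 calcium of 1.6 mM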
IDE cell inh = inhibitors of human insulin-degrading enzyme in cells. 320,000 compounds, 0.41% hits. inhibition, % at 5.59 µM. HEK cells, FAbetaB cleavage, fluorescence polarization;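 active = percent inhibition above the average of all tested compounds plus 3 SD, set per screening campaign, cut at about 16% in these data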;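 note: IDE supplied by intact live HEK cells; FP after avidin binding of uncleaved biotin substrate so inhibition keeps polarization high; 0% = DMSO wells and 100% = 60 µM reference IDE inhibitor Ii1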
Active calls of the source: *; i = inactive; . = not tested or not shown; + = active, no number.

SMILES | cardiac RTF act | TPT1 inh | IDE cell activ | CRFR2-BP ag | Cardiac RTF inh | IDE cell inh
COc1ccc(C(=O)NNC(=S)NC(=O)c2ccco2)cc1 | 14 | -1 | -1 | 33 | -2 | 0
COc1ccc(NC(=O)COC(=O)c2ccc(OCc3c(C)noc3C)cc2)cc1OC | 4 | -3 | 0 | 0 | -10 | 5
COCCN(C(=O)CN1CCCc2ccccc21)c1c(N)n(Cc2ccccc2)c(=O)[nH]c1=O | 61* | 11 | 13 | 0 | -100 | -2
COc1ccc(OC)c(/C=C2\NC(=O)NC2=O)c1 | -2 | -3 | 2 | 0 | -5 | 6
CCN1CCSc2ccc(C(=O)NCc3ccccc3F)cc21 | 1 | 0 | 5 | 280* | -3 | -1
Cn1cnc2c(cnn2C)c1=O | -10 | . | 1 | -1 | 3 | .
COc1ccc(C2C=C(c3ccc(Br)s3)Nc3ncnn32)cc1OC (stereo not given) | . | -87 | . | . | . | 39*
NS(=O)(=O)c1ccc(NC=C2C(=O)OC3(CCCCC3)OC2=O)cc1 | -1 | 1 | 3 | -2 | 4 | 2
O=C(Nc1ccccc1)c1cccc(N2C(=O)C3C4CC(C(Br)C4Br)C3C2=O)c1 (stereo not given) | -6 | 1 | 4 | -1 | -12 | 3
O=C1/C(=C/c2ccc([N+](=O)[O-])cc2)C=C(c2ccccc2)N1c1ccc(O)cc1 | 0 | 4 | -2 | 3 | -8 | 0
NC1=NC[C@H](CC2CCCCC2)N1CCc1cc(C(F)(F)F)cc(C(F)(F)F)c1 | -7 | 0 | 26* | 48 | -7 | 3
CCn1cc(C(=O)NCCCN(CC(C)C)CC(C)C)c(=O)c2cc(S(=O)(=O)N(C)C3CCCCC3)ccc21 | 1 | -2 | 2 | 76* | -6 | -1
COc1cccc(N2CCN(c3nc(-c4ccccc4C)cc(=O)[nH]3)CC2)c1 | 2 | . | 5 | 3 | -9 | .
Cc1c2ccccc2nc2c(F)c(NCCO)c(F)c(F)c12 | 42* | -53 | 6 | 19 | -36 | -3
CC(=O)Nc1c(O)c2cccc3c2n(c1=O)CCC3 | 0 | 1 | 1 | -3 | -4 | -5
O=C(COC(=O)CNC(=O)c1ccccc1F)NC12CC3CC(CC(C3)C1)C2 | -5 | . | 2 | 0 | 4 | -1
Cc1cccc(N2C(=O)C(O)=C(C(=O)c3cccs3)C2c2ccc(C(C)C)cc2)n1 (stereo not given) | -4 | -3 | 1 | 62* | -2 | 8
Cc1ccc(NS(=O)(=O)c2ccc(C(=O)N3CCCC(C(F)(F)F)C3)cc2)cc1 (stereo not given) | 0 | -4 | 1 | 71* | -6 | 13
O=c1ccc2c(-c3ccccc3)c3ccc(O)cc3oc-2c1 | + | -11 | 51* | 178* | i | -26
O=C(COc1ccc(F)cc1)N(Cc1cccs1)C1CCS(=O)(=O)C1 (stereo not given) | -2 | 2 | 1 | 66* | 0 | -2
COc1ccc(OCc2n(CC(=O)OC3CC(C)CCC3C(C)C)c3ccccc3[n+]2C)cc1 (stereo not given) | -1 | -3 | 18* | -1 | 1 | 0
CC1(C)C(=O)OC(c2cccn2-c2ccc([N+](=O)[O-])cc2)C2(CCCCC2)C1=O (stereo not given) | -1 | -2 | -1 | 263* | -14 | 2
CCCSc1nc2sc3c(c2c(=O)[nH]1)CCN(Cc1ccccc1)C3 | 9 | 82* | -20 | 44 | -22 | 14
Cc1ccc([C@H]2C[C@@H](n3cc(-c4ccc(F)cc4)nn3)[C@H](O)CN2C(=O)C2CCCCC2)cc1 | . | . | . | -1 | . | .
CC(C)CSC1=NSC2=NC(=O)/C(=C\c3cccs3)C(=N)N12 | -2 | 2 | 9 | 70* | -4 | 3
SMILES | cardiac RTF act | TPT1 inh | IDE cell activ | CRFR2-BP ag | Cardiac RTF inh | IDE cell inh
Cc1cc(/C=N/NC(N)=S)c(O)c(/C=N/NC(N)=S)c1 | 166* | -57 | 8 | 157* | -266 | 3
CCOC(=O)[C@@H]1[C@H]2COc3ccc(Br)cc3[C@@H]2N2C(=O)N(c3ccc(F)cc3)C(=O)[C@]12C | -2 | -3 | 5 | 0 | 1 | -4
COc1ccc(OC)c(/C=C/c2nc3ccccc3[nH]c2=O)c1 | 72* | 4 | -10 | 42 | -103 | 7
COc1ccccc1COC(=O)C(NC(=O)c1ccc(C)cc1)C(C)C (stereo not given) | -3 | . | 2 | -1 | -4 | .
COc1ccc(NS(=O)(=O)c2ccc(O)c(NC(=O)c3cc4c(C)nn(-c5ccc(F)cc5)c4s3)c2)cc1 | 4 | 1 | 1 | 93* | -3 | -1
COc1cc([N+](=O)[O-])ccc1-c1ccc(/C=N/NC(=O)OC(C)(C)C)o1 | 10 | 18 | 2 | 57* | -2 | 2
Cc1ccc(CNC(=O)CN(C(=O)C2(C)CC(=O)N=C3C=CC=CN32)c2ccccc2F)cc1 (stereo not given) | 0 | -2 | 5 | 1 | 4 | -2
Cc1ncc(C(O)c2ccc(N(C)C)cc2)n1Cc1ccccc1 (stereo not given) | . | . | . | -2 | . | .
CCOC(=O)C1=C(O)CSC1=Nc1ccc(Cl)cc1 | -1 | -2 | 2 | -3 | 0 | 3
COc1ccc(C(=O)NNC(=S)NC(=O)c2ccc(Cl)cc2)cc1 | . | 0 | . | 117* | . | 3
CC1=C(C(=O)OC(C)C)C(c2cncc(-c3ccc(F)cc3)c2)C(C#N)=C(N)O1 (stereo not given) | 5 | -1 | -1 | 0 | -13 | -1
CN(Cc1cccs1)C(=O)c1ccc(Cl)c(S(=O)(=O)N2CCCCCC2)c1 | 2 | . | -1 | 5 | -1 | 4
N#Cc1ccc(-c2ccc(F)cc2)nc1SCC(=O)Nc1sc2c(c1C#N)CCC2 | -2 | 26* | -1 | 0 | -1 | 7
CC12CCC(C(=O)N(c3nccs3)C1=O)C2(C)C (stereo not given) | 1 | . | 2 | 5 | 1 | .
CCCC1=NN2C(=N)/C(=C\c3cc(C)n(Cc4ccccc4)c3C)C(=O)N=C2S1 | 11 | 5 | -5 | 14 | 0 | 0
O=c1[nH]c(=O)n(-c2ccc(F)cc2)c2c1C(C(F)(F)F)(C(F)(F)F)N=C(c1ccc(F)cc1)N2 | 0 | 4 | 6 | 30 | -19 | -2
COc1ccc(C2=CC(c3ccc(C)cc3)n3nnnc3N2)cc1 (stereo not given) | 13 | -11 | -15 | 92* | -27 | 5
Cc1ccc2nc(C)c(C(=O)NN=C3CCCCCC3)n2c1 | -8 | -1 | 2 | -1 | 4 | 4
Cc1cc(C)c(C)c(S(=O)(=O)N2CCN(C(=O)c3cc(S(=O)(=O)N4CCOCC4)ccc3F)CC2)c1C | 2 | . | -1 | 1 | -7 | 11
COc1ccc(C(=O)NC(=S)N2CCCCC2)cc1 | 6 | 3 | 0 | 0 | -7 | 1
CCc1nc2ccccc2n1CC(=O)OCC(=O)N(CC(C)C)c1c(N)n(Cc2ccccc2)c(=O)[nH]c1=O | -1 | 2 | 0 | -1 | -12 | 6
N#C/C(=C\c1ccc(C(=O)O)cc1)c1ccccn1 | 1 | -4 | 3 | 0 | -10 | -2
CCCCn1c(N)c(N(CCOC)C(=O)CCS(=O)(=O)c2ccc(C)cc2)c(=O)[nH]c1=O | . | . | . | 1 | . | .
O=C1/C(=C\c2ccc(O)cc2)SC(=S)N1c1cccnc1 | -9 | 11 | -99 | 24 | -5 | 88*
S=c1[nH]cnc2sc(-c3ccccc3)cc12 | 3 | -2 | -17 | 3 | 6 | 19*
O=C1c2ccccc2-c2onc3ccc(N4CCCC4)c1c23 | 396* | . | -4 | 83* | i | .
